Screen size: about 330,000 compounds; about 1,900 (0.58%) were called active. Another 4% or so got no clear call; they are omitted. Cut-off read from the data, not from the text of the source: inconclusive = inhibition above about 70% without an active follow-up result; inactive = below that. A selection follows. Potency and affinity values are given separately.

The nature of the experiment: M. tuberculosis growth inhibition, HTS (AID 449762).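 Note: bacterial growth assessed after seven days of incubation.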 As to conditions: M. tuberculosis H37Rv growth inhibition, 7H9 media; at 25 µM; hits give high values.
On to `C[C@H](CO)N1C[C@H](C)[C@@H](CN(C)C(=O)NC2CCCCC2)Oc2ccc(NC(=O)Cn3cnnn3)cc2C1=O`, for which the inhibition is 4.07% (inactive).
Take `Cc1c(C)c(C)c(CN2CCCC2)c(C)c1C`: the inhibition was 2.65% (inactive).
Take `CNC(=O)c1ccc(NC(=O)CCc2c(C)noc2C)cc1`: the inhibition is -12.4% (inactive).
On to `CC[C@@]12C(=O)N(c3cccc(F)c3)C(=O)N1[C@H](c1ccc(F)cc1)[C@@H]1C(=O)N(C3CCCCC3)C(=O)[C@@H]12`, for which the inhibition is 0.17% (inactive).
For the molecule `CC(=O)Nc1ccc(N2C(C(C)=O)=NN(c3ccccc3)C2c2cccs2)cc1` (centres undefined), the inhibition was 1.3% (inactive).
In the case of `CC(=O)C1=NN(c2ccccc2)C(c2cccs2)N1c1ccccc1` (centres undefined), the inhibition is -3.16% (inactive).
Turning to `CC(=O)OCC1=C(C(=O)O)N2C(=O)C(NC(=O)C(C)Cn3cc(Cl)cn3)C2SC1` (centres undefined), the inhibition is -1.4% (inactive).
The same measure for `CCCSc1nsc(SCCC)c1C#N`: -0.55% (inactive).
With `CN(Cc1ccccc1)C(=O)Cn1c(=O)oc2cc(S(=O)(=O)N3CCCC3)ccc21`, the inhibition was -1.71% (inactive).
In the case of `COc1cc(C2C(C(=O)C(C)(C)C)=C(O)C(=O)N2Cc2ccccc2)ccc1O` (centres undefined), the inhibition was 1.41% (inactive).
In the case of `Cc1ccc(NC(=O)c2oc3ccc(S(=O)(=O)N4CCOCC4)cc3c2C)cc1C`, the inhibition is -7.43% (inactive).
For `COc1cccc(NC(=O)c2oc3ccc(S(=O)(=O)N4CCOCC4)cc3c2C)c1`, the inhibition is 58% (inactive).
Regarding `O=C(O/N=C1/CCCc2occc21)c1ccccc1`, the inhibition is 6.31% (inactive).
The same measure for `CCCn1c(S(=O)(=O)O)nc2ccccc21`: 5.54% (inactive); for `COc1cc2c(cc1OC)C(C)N(S(=O)(=O)c1cccs1)CC2` (centres undefined): -12.1% (inactive).
As for `O=C(NC1CCCC1)C(c1ccncc1)N(CCCN1CCOCC1)C(=O)c1ccc(-c2ccccc2)[nH]1` (centres undefined), the inhibition is 3.89% (inactive).
The same measure for `O=C(NC1CCCCC1)C(c1ccc(F)cc1)N(CCN1CCOCC1)C(=O)c1ccc(-c2ccccc2)[nH]1` (centres undefined): 42.3% (inactive); for `CCC(COC(=O)Nc1ccccc1)NC(=O)OC(C)C` (centres undefined): -6.07% (inactive); for `COc1cccc(Cn2cnc3c(NS(=O)(=O)c4cc(Cl)ccc4Cl)c(C)c(C)cc32)c1`: 0.44% (inactive).
Turning to `Oc1ccc(Nc2nc(-c3ccc(O)cc3)cs2)cc1`, the inhibition is 4.52% (inactive).
The same measure for `NS(=O)(=O)c1ccc(Nc2nc(-c3ccc4ccccc4c3)cs2)cc1`: 1.78% (inactive); for `CSc1ccccc1NC(=O)Cn1nnc(-c2ccc(S(C)(=O)=O)cc2)n1`: -2.14% (inactive); for `NC(=O)C1CCN(Cc2nc(-c3ccccc3)no2)CC1`: -14.2% (inactive).
With `O=c1c2ccccc2cnn1Cc1n[nH]c(=S)n1-c1ccc(F)cc1`, the inhibition is 4.78% (inactive).
For the molecule `CCOC(=O)N/N=C(\C)c1ccc(C)o1`, the inhibition is -1.85% (inactive).
On to `CCOC(=O)N/N=C\c1ccc([N+](=O)[O-])o1`, for which the inhibition is -1.58% (inactive).
The same measure for `CC(C)NC(=O)N(O)C1N(Cc2ccc3c(c2)OCO3)C(=S)SC1(C)C` (centres undefined): 3.94% (inactive); for `CCCc1cc(C(=O)OC)c(NC(=O)CCCC(=O)O)s1`: 0.02% (inactive); for `Cc1nn(CC(=O)NCCCc2ccccc2)c(=O)c2cc3occc3n12`: 3.16% (inactive).
The same measure for `COc1cccc(NC(=O)CN(C)C(=O)CNC(=O)c2ccc(Oc3ccccc3)cc2)c1`: 7.98% (inactive).
For `Cc1c(Cl)cccc1NC(=S)N1CCN(C(=O)c2ccco2)CC1`, the inhibition is -0.43% (inactive).
Turning to `COc1ccc(N2C(=O)C(F)(F)C2c2ccc(C)cc2)cc1OC` (centres undefined), the inhibition was 60.7% (inactive).
The same measure for `Cc1ccc(N2C(=O)C(CN(C)C)C2c2ccccc2)cc1` (centres undefined): -6.05% (inactive).
For the molecule `CC1=NN(C(=O)c2c(Br)c(C)nn2C)C(O)(C(F)(F)F)C1` (centres undefined), the inhibition is 0.52% (inactive).
Turning to `C#CCSc1nc2ccccc2n1C(=O)c1ccc(S(=O)(=O)N2CCCCC2)cc1`, the inhibition was -2.86% (inactive).
`COC(=O)C1=C(c2ccc(S(C)(=O)=O)cc2)C[C@@H]2CC[C@H]1N2C(=O)N1CCCCC1`: the inhibition is 3.7% (inactive).
The same measure for `Cc1c(Cl)cccc1NC(=O)NCc1ccccn1`: -11.4% (inactive); for `Cc1c(C(=O)NCc2ccccn2)oc2c(Cl)cccc12`: -3.71% (inactive).
Regarding `CCC1CCCCN1CCCNC(=O)Cn1nc(C)n2nc(-c3ccccc3)cc2c1=O` (centres undefined), the inhibition is 1.58% (inactive).
For the molecule `CCSc1nnc(CCNS(=O)(=O)c2ccc(C(C)=O)cc2)n1C`, the inhibition is 0.26% (inactive).
As for `S=C(Nc1cc(Cl)cc(Cl)c1)N1CCCC1`, the inhibition is 0.04% (inactive).
With `CCCn1cnc2c(N)c(C)c(C)cc21`, the inhibition is -11.4% (inactive).
Consider `Cc1cc2c(ncn2Cc2ccccc2)c(N)c1C`, for which the inhibition was 2.7% (inactive).
For `O=C(NNC(=O)C1CCN(c2ncccn2)CC1)c1ccc(F)cc1`, the inhibition was 0.94% (inactive).
On to `CC(=O)OC1N=C(c2ccccc2Cl)c2cc(Br)ccc2N(C)C1=O` (centres undefined), for which the inhibition is -6.48% (inactive).
As to `N#C/C(=C/c1ccc(Br)s1)C(=O)NCCc1c[nH]c2ccccc12`, the inhibition was 3.76% (inactive).
The same measure for `N#C/C(=C/c1ccc(N2CCCCC2)o1)C(=O)NCCc1c[nH]c2ccccc12`: -3.85% (inactive); for `CCN1CCc2nc(NC(=O)Cc3ccc4c(c3)OCCO4)sc2C1`: -17.6% (inactive); for `CC(C)NC(=O)CCCN1C(=O)c2ccccc2Sc2ncccc21`: 1.48% (inactive).
In the case of `O=C(O)c1cc(-c2ccncc2)nc2ccc(S(=O)(=O)N3CCOCC3)cc12`, the inhibition is 3.61% (inactive).
Take `O=C(NC(=S)Nc1ccc(N2CCOCC2)c(Cl)c1)c1cccs1`: the inhibition is 3.13% (inactive).
Take `O=C(Nc1ccc(N2CCCC2)c(Cl)c1)c1cccs1`: the inhibition is 7.74% (inactive).
As for `COc1ccc2c(c1)C(=O)N1[C@H]3c4cc(OC)ccc4OC[C@@H]3[C@H](c3ccccc3)[C@]1(C)C(=O)N2`, the inhibition is 1.44% (inactive).
As to `COc1ccc2c(c1)[C@H]1[C@H](CO2)[C@H](c2ccccc2)[C@]2(C)C(=O)Nc3ccc(C)cc3C(=O)N12`, the inhibition is 1.01% (inactive).
The same measure for `O=c1c2cccc3c2c(nn1-c1ccccc1)-c1ccccc1-3`: -2.02% (inactive); for `COc1cccc(NC(=O)CN(C)C(=O)c2c(C)nn(CC(C)C)c2Cl)c1`: -7.79% (inactive); for `O=C(COc1ccccc1)OCc1csc(Nc2ccccc2)n1`: 11.3% (inactive).
On to `O=C(COc1ccc(Cl)cc1)OCc1csc(Nc2ccccc2)n1`, for which the inhibition is 4.58% (inactive).
On to `CC1CCCC(NC(=O)COC(=O)c2ccc(Br)o2)C1C` (centres undefined), for which the inhibition was 10.4% (inactive).
Regarding `COCCN(C(=O)c1cc(-c2ccncc2)nc2ccccc12)c1c(N)n(CC(C)C)c(=O)[nH]c1=O`, the inhibition is -4.69% (inactive).
As to `C=C(C)C1Cc2c(C)nn(-c3cccc4ccccc34)c2C1` (centres undefined), the inhibition is 40.9% (inactive).
The same measure for `C=C(C)C1Cc2c(C)nn(-c3ccccc3)c2C1` (centres undefined): 5.29% (inactive); for `CC(c1ccccc1)N1C(=O)C2C3C=CC(C4CC34)C2C1=O` (centres undefined): 0.61% (inactive).
`CCN=C1NN=C(c2cc(C)n(Cc3ccco3)c2C)CS1`: the inhibition is -1.01% (inactive).
As to `Cc1cc(C2=NNC(=NC3CC3)SC2)c(C)n1Cc1ccco1`, the inhibition was 63.5% (inactive).
With `CCCCn1c(CN2CCN(c3cccc(Cl)c3)CC2)nc2c1c(=O)[nH]c(=O)n2C`, the inhibition is 62.7% (inactive).
`CC1CCCN(C2(O)C(=O)Nc3ccc(Br)cc32)C1` (centres undefined): the inhibition was 5.15% (inactive).
Regarding `COCCN(C(=O)COC(=O)c1cc2ccccc2cc1OC)c1c(N)n(Cc2ccccc2)c(=O)[nH]c1=O`, the inhibition was -2.06% (inactive).
The same measure for `COc1ccccc1OCC(=O)Nc1ccc(C(N)=O)cc1`: -3.41% (inactive).
The same measure for `CC(=Nc1cccc(O)c1)c1sc2ccccc2c1O`: 11.9% (inactive); for `CCCn1nc(C(=O)Nc2ccc(S(=O)(=O)Nc3nccs3)cc2)c2ccccc2c1=O`: 8.73% (inactive); for `O=C(Nc1ccccc1F)Nc1ccccc1Br`: 4.25% (inactive).
The same measure for `CCOc1ccc(Br)cc1/C(C)=N\NC1=NCCN1`: -0.3% (inactive).
On to `COc1ccc(Br)cc1/C(C)=N/NC1=NCCN1`, for which the inhibition was 1.92% (inactive).
In the case of `CC(C)OCCCN1CC(=O)N2C(c3cccc([N+](=O)[O-])c3)c3[nH]c4ccccc4c3C[C@H]2C1=O` (some centres undefined), the inhibition is 19.4% (inactive).
As to `CCc1cc(-c2nc(N)ncc2-c2ccc(Br)cc2)c(O)cc1OC`, the inhibition was 14.9% (inactive).
For `CCCc1cc(-c2nc(N)ncc2-c2csc(C)n2)c(O)cc1OC`, the inhibition was -5.66% (inactive).
The same measure for `CC(C)C(=O)Nc1nc2ccc(S(C)(=O)=O)cc2s1`: 4.62% (inactive); for `O=C(O)c1ccc(-n2c(-c3ccccc3)n[nH]c2=S)cc1`: -4.35% (inactive).
On to `Cc1ccccc1CN1CCN(Cc2ccccc2)CC1`, for which the inhibition is -6.4% (inactive).
Consider `CCN1CCN(Cc2ccccc2C)CC1`, for which the inhibition was -5.92% (inactive).
On to `CCOC(=O)Cc1csc(SCc2nc3ccccc3c(=O)[nH]2)n1`, for which the inhibition is -2.6% (inactive).
In the case of `CSC(=S)N/N=C/c1ccc(N(C)C)cc1`, the inhibition is 3.05% (inactive).
The same measure for `CSC(=S)N/N=C/c1ccc(Br)cc1`: 57.5% (inactive).
Take `COc1ccccc1N(O)C1CC(=O)N(c2ccc(F)cc2)C1=O` (centres undefined): the inhibition was 10.9% (inactive).
The same measure for `COc1ccccc1N1C(=O)CC(N(O)c2ccccc2)C1=O` (centres undefined): 7.06% (inactive).
`Cc1ccc(/C=N/NC(=S)N2CCOCC2)cc1`: the inhibition was -4.55% (inactive).
On to `S=C(N/N=C/c1ccc(Cl)cc1)N1CCOCC1`, for which the inhibition is 10.7% (inactive).
Turning to `N#Cc1c(N)nc(Sc2ccc(Cl)cc2)c(C#N)c1-c1ccccc1Cl`, the inhibition was 7.13% (inactive).
Regarding `O=C(O)CCCNS(=O)(=O)Cc1ccccc1`, the inhibition was 2.38% (inactive).
`COc1cc(OC)nc(Oc2ccccc2C(=O)Oc2ccc(C)cc2)n1`: the inhibition was -5.69% (inactive).
Regarding `COc1cc(OC)nc(Oc2ccccc2C(=O)Oc2ccccc2Cl)n1`, the inhibition is 3.91% (inactive).
In the case of `O=C(NCc1ccccc1)N1CCC(CO)(Cc2cccc(F)c2)CC1`, the inhibition was 1.55% (inactive).
In the case of `CC(=O)c1sc(NC(=O)c2c(F)cccc2F)nc1-c1ccccc1`, the inhibition is 3.31% (inactive).

As a reminder, the inhibition is the drop in the measured response relative to a control, in per cent.

These data come from PubChem BioAssay AID449762 (Southern Research Specialized Biocontainment Screening …, 2010).
